Structures can show the parent of a compound that is named as a salt.
The compounds below were run on Escherichia coli IAI1 (assay: growth (OD595) fold change vs plate DMSO controls (fold change (ratio)); higher = more growth). Conditions: incubation time: 27 h, anaerobic, 37 °C.
Summary of the method: (§1)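 Growth is calculated as fold change against the median of the DMSO control wells on each plate. Readings at 595 nm from anaerobic mGAM cultures (96-well, 27 h, 37 °C) were blank-subtracted, background-corrected with 20 µM compound solutions in water, and converted to OD by a calibration factor of 5. Fold changes above 1.5 were recorded as NA, and results are means of 2 biological replicates.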

SMILES | growth
CN(C)C(=N)NC(=N)N [Metformin hydrochloride] (20 µM) | 1.02
N=C(N=C(N)N)N1CCOCC1 [Moroxidine hydrochloride] (20 µM) | 1.05
CCOCC(O)COc1ccc(NC(=O)CC[S+](C)C)cc1 (configuration not stated) [Suplatast Tosylate] (20 µM) | 1.04
CCN1CCN(c2cc3c(cc2F)c(=O)c(C(=O)O)cn3C2CC2)CC1 [Enrofloxacin] (20 µM) | 0.0344
C=C1c2c(Cl)ccc(O)c2C(O)=C2C(=O)[C@]3(O)C(O)=C(C(N)=O)C(=O)[C@@H](N(C)C)[C@@H]3[C@@H](O)[C@H]12.O=C(O)c1cc(S(=O)(=O)O)ccc1O [Meclocycline sulfosalicylate] (20 µM) | 0.000715
C#CCN(C)CCCOc1ccc(Cl)cc1Cl [Clorgyline hydrochloride] (20 µM) | 0.993
CC1(C)[C@H](C(=O)O)N2C(=O)C[C@H]2S1(=O)=O [Sulbactam] (20 µM) | 1.19
CC(C)(C)C(=O)C(Oc1ccc(Cl)cc1)n1ccnc1 (configuration not stated) [Climbazole] (20 µM) | 1.05
CC1(C)O[C@@H]2[C@@H](CO[C@@]3(COS(N)(=O)=O)OC(C)(C)O[C@@H]23)O1 [Topiramate] (20 µM) | 0.972
CN1CCC(OC(c2ccccc2)c2ccccc2)CC1 [Diphenylpyraline hydrochloride] (20 µM) | 0.955
O=c1[nH]c(=O)n([C@H]2C[C@H](O)[C@@H](CO)O2)cc1/C=C/Br [Brivudine] (20 µM) | 1.06
COC(=O)C1=C(C)NC(C)=C(C(=O)OCC(C)C)C1c1ccccc1[N+](=O)[O-] (configuration not stated) [Nisoldipine] (20 µM) | 1.13
CCOC(=O)C(C)(C)Oc1ccc(Cl)cc1 [Clofibrate] (20 µM) | 1.23
CC(C)[C@H]1CC[C@H](C(=O)N[C@H](Cc2ccccc2)C(=O)O)CC1 [Nateglinide] (20 µM) | 1.22
O=C1OC(c2ccc(O)cc2)(c2ccc(O)cc2)c2ccccc21 [Phenolphthalein] (20 µM) | 0.983
COc1cc2c(cc1OC)C(=O)C(CC1CCN(Cc3ccccc3)CC1)C2 (configuration not stated) [Donepezil hydrochloride] (20 µM) | 1.23
CC1=C(CC(=O)O)c2cc(F)ccc2/C1=C\c1ccc([S+](C)[O-])cc1 (configuration not stated) [Sulindac] (20 µM) | 1.08
Cc1cn([C@H]2C=C[C@@H](CO)O2)c(=O)[nH]c1=O [Stavudine] (20 µM) | 0.807
C[C@]12CCC(=O)C=C1CC[C@@H]1[C@@H]2C(=O)C[C@@]2(C)[C@H]1CC[C@]2(O)C(=O)CO [Cortisone] (20 µM) | 0.978
C/C(O)=C(\C#N)C(=O)Nc1ccc(C(F)(F)F)cc1 [Teriflunomide] (20 µM) | 1.02
C[N+](C)(C)CCCCCC[N+](C)(C)C [Hexamethonium dibromide dihydrate] (20 µM) | 0.998
COC(=O)CCc1ccc(OCC(O)CNC(C)C)cc1 (configuration not stated) [Esmolol hydrochloride] (20 µM) | 0.87
O=C(O)Cc1ccccc1Oc1ccc(Cl)cc1Cl [Fenclofenac] (20 µM) | 1.02

These compounds were tested on Klebsiella aerogenes DSM 30053 in the same assay as above. Conditions: incubation time: 27 h, anaerobic, 37 °C.
Summary of the method: as §1

SMILES | growth
CCc1nc(N)nc(N)c1-c1ccc(Cl)cc1 [Pyrimethamine] (20 µM) | 0.961
CC(=O)Oc1cccc2c1C(=O)c1c(OC(C)=O)cc(C(=O)O)cc1C2=O [Diacerein] (20 µM) | 0.96
CC(C)(CO)[C@@H](O)C(=O)NCCCO [(D)-Panthenol] (20 µM) | 1.05
CCc1cc(Cl)c(OC)c(C(=O)NC[C@@H]2CCCN2CC)c1O [(S,-) Eticlopride hydrochloride] (20 µM) | 1.02
O=C1c2cccc(O)c2C(=O)c2c(O)cccc21 [Danthron] (20 µM) | 1.01
CN(C)CCC(c1ccc(Br)cc1)c1ccccn1 (configuration not stated) [Brompheniramine maleate] (20 µM) | 1.07
NC[C@H]1O[C@H](O[C@H]2[C@H](O[C@@H]3O[C@H](CO)[C@@H](O)[C@H]3O)[C@@H](O)[C@H](N)C[C@@H]2N)[C@H](N)[C@@H](O)[C@@H]1O [Ribostamycin sulfate salt] (20 µM) | 0.972
NS(=O)(=O)c1cc2c(cc1Cl)N=CNS2(=O)=O [Chlorothiazide] (20 µM) | 1.03
CCc1oc2ccccc2c1C(=O)c1cc(Br)c(O)c(Br)c1 [Benzbromarone] (20 µM) | 0.986
O=C1NCN(c2ccccc2)C12CCN(CCCC(c1ccc(F)cc1)c1ccc(F)cc1)CC2 [Fluspirilene] (20 µM) | 1.01
C[C@H](CCC(=O)O)[C@H]1CC[C@H]2[C@@H]3C(=O)C[C@@H]4CC(=O)CC[C@]4(C)[C@H]3CC(=O)[C@]12C [Dehydrocholic acid] (20 µM) | 0.94
CCn1cc(C(=O)O)c(=O)c2ccc(C)nc21 [Nalidixic acid sodium salt] (20 µM) | 0.814
COc1cc(C(=O)NS(=O)(=O)c2ccccc2C)ccc1Cc1cn(C)c2ccc(NC(=O)OC3CCCC3)cc12 [Zafirlukast] (20 µM) | 0.99
NCCc1ccc(O)c(O)c1 [Dopamine hydrochloride] (20 µM) | 1.03
Cc1c(-c2ccccc2)oc2c(C(=O)OCCN3CCCCC3)cccc2c1=O [Flavoxate hydrochloride] (20 µM) | 1.06
Oc1c(I)cc(Cl)c2cccnc12 [Clioquinol] (20 µM) | 0.978
CN(C)C(=N)NC(=N)N [Metformin hydrochloride] (20 µM) | 0.989
N=C(N=C(N)N)N1CCOCC1 [Moroxidine hydrochloride] (20 µM) | 1
CCOCC(O)COc1ccc(NC(=O)CC[S+](C)C)cc1 (configuration not stated) [Suplatast Tosylate] (20 µM) | 0.988
CCN1CCN(c2cc3c(cc2F)c(=O)c(C(=O)O)cn3C2CC2)CC1 [Enrofloxacin] (20 µM) | 0.107

SMILES | growth
C=C1c2c(Cl)ccc(O)c2C(O)=C2C(=O)[C@]3(O)C(O)=C(C(N)=O)C(=O)[C@@H](N(C)C)[C@@H]3[C@@H](O)[C@H]12.O=C(O)c1cc(S(=O)(=O)O)ccc1O [Meclocycline sulfosalicylate] (20 µM) | 0.0719
C#CCN(C)CCCOc1ccc(Cl)cc1Cl [Clorgyline hydrochloride] (20 µM) | 0.95
CC1(C)[C@H](C(=O)O)N2C(=O)C[C@H]2S1(=O)=O [Sulbactam] (20 µM) | 0.976
CC(C)(C)C(=O)C(Oc1ccc(Cl)cc1)n1ccnc1 (configuration not stated) [Climbazole] (20 µM) | 1.07
CC1(C)O[C@@H]2[C@@H](CO[C@@]3(COS(N)(=O)=O)OC(C)(C)O[C@@H]23)O1 [Topiramate] (20 µM) | 0.997
CN1CCC(OC(c2ccccc2)c2ccccc2)CC1 [Diphenylpyraline hydrochloride] (20 µM) | 0.989
O=c1[nH]c(=O)n([C@H]2C[C@H](O)[C@@H](CO)O2)cc1/C=C/Br [Brivudine] (20 µM) | 1.02
COC(=O)C1=C(C)NC(C)=C(C(=O)OCC(C)C)C1c1ccccc1[N+](=O)[O-] (configuration not stated) [Nisoldipine] (20 µM) | 1.02
CCOC(=O)C(C)(C)Oc1ccc(Cl)cc1 [Clofibrate] (20 µM) | 1.03
CC(C)[C@H]1CC[C@H](C(=O)N[C@H](Cc2ccccc2)C(=O)O)CC1 [Nateglinide] (20 µM) | 1.02
O=C1OC(c2ccc(O)cc2)(c2ccc(O)cc2)c2ccccc21 [Phenolphthalein] (20 µM) | 0.993
COc1cc2c(cc1OC)C(=O)C(CC1CCN(Cc3ccccc3)CC1)C2 (configuration not stated) [Donepezil hydrochloride] (20 µM) | 1.02
CC1=C(CC(=O)O)c2cc(F)ccc2/C1=C\c1ccc([S+](C)[O-])cc1 (configuration not stated) [Sulindac] (20 µM) | 1.02
Cc1cn([C@H]2C=C[C@@H](CO)O2)c(=O)[nH]c1=O [Stavudine] (20 µM) | 0.99
C[C@]12CCC(=O)C=C1CC[C@@H]1[C@@H]2C(=O)C[C@@]2(C)[C@H]1CC[C@]2(O)C(=O)CO [Cortisone] (20 µM) | 1
C/C(O)=C(\C#N)C(=O)Nc1ccc(C(F)(F)F)cc1 [Teriflunomide] (20 µM) | 1.01
C[N+](C)(C)CCCCCC[N+](C)(C)C [Hexamethonium dibromide dihydrate] (20 µM) | 1
COC(=O)CCc1ccc(OCC(O)CNC(C)C)cc1 (configuration not stated) [Esmolol hydrochloride] (20 µM) | 0.987
O=C(O)Cc1ccccc1Oc1ccc(Cl)cc1Cl [Fenclofenac] (20 µM) | 0.998
